This note sets out measurements from publication PMC7862700, “An all-to-all approach to the identification of sequence-specific readers for epigenetic DNA modifications on cytosine”.

Assay in all cases: DAPPL (digital affinity profiling via proximity ligation, sequencing); 10 mM Tris-HCl pH 7.5, 50 mM NaCl, 1 mM DTT, 4% glycerol, room temperature, 30 min; GST-TFs on glutathione beads, 16-mer random dsDNA library, 0.1% formaldehyde crosslink after washing; high values mean tight binding
In one experiment the target is T1, FEV (Homo sapiens, UniProt Q99581 1-238).
T1 sequence: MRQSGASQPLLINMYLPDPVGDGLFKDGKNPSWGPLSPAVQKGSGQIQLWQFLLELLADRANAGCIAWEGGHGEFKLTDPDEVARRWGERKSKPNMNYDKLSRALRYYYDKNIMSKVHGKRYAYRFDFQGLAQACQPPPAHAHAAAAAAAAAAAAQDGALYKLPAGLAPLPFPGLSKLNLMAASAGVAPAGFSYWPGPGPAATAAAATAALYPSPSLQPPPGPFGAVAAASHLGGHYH
As to conditions: protein: recombinant; tags: N-terminal GST; dsDNA, one strand shown. A digest of the protocol:
(§1)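 Binding signal is given per hexamer as its read frequency for a factor divided by its frequency in the tag-only sample. GST-fused human transcription factors were expressed in yeast, captured on glutathione beads, barcoded with DNA and pooled with that sample, then incubated with 200 nmole of a 16-mer random double-stranded DNA library in Tris/NaCl/DTT/glycerol buffer for 30 min at room temperature. The pools were then washed, crosslinked, proximity-ligated, amplified by PCR and sequenced on an Illumina NextSeq500.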

For the next experiment, the target named is ETV5 (Homo sapiens, UniProt P41161 1-510). As to conditions: protein: recombinant; tags: N-terminal GST; dsDNA, one strand shown. In a few lines: as §1
Another experiment concerns the target HSF1 (Homo sapiens, UniProt Q00613 1-529). As to conditions: protein: recombinant; tags: N-terminal GST; chain copies: 3; dsDNA, one strand shown. In a few lines: as §1
A further experiment has as its target T2, SPIC (Homo sapiens, UniProt Q8N5J4 1-248).
T2 sequence: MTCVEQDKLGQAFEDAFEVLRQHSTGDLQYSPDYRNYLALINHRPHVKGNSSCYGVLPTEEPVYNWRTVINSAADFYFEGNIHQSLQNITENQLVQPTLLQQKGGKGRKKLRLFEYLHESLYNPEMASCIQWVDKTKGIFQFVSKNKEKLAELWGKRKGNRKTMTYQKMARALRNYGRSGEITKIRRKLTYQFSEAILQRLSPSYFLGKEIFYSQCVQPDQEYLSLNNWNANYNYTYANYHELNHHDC
As to conditions: protein: recombinant; tags: N-terminal GST; dsDNA, one strand shown. A digest of the protocol: as §1

In a further experiment the target is ELF4 (Homo sapiens, UniProt Q99607 1-663). As to conditions: protein: recombinant; tags: N-terminal GST; dsDNA, one strand shown. In a few lines:
as §1

For another experiment, the target named is T3, ELK4 (Homo sapiens, UniProt P28324-2 1-405).
T3 sequence: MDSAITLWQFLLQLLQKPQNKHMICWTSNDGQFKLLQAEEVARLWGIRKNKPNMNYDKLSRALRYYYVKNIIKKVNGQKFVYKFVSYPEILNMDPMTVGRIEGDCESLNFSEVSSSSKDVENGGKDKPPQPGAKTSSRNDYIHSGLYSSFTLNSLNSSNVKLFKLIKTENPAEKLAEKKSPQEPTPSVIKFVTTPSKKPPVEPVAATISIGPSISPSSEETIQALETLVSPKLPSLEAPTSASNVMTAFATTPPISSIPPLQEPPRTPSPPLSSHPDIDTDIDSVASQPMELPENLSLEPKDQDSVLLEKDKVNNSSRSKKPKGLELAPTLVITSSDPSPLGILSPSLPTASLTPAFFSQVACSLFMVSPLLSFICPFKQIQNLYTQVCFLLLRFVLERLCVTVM
As to conditions: protein: recombinant; tags: N-terminal GST; dsDNA, one strand shown. A digest of the protocol:
as §1

The next experiment concerns the target T4, ETV2 (Homo sapiens, UniProt O00321 1-342).
T4 sequence: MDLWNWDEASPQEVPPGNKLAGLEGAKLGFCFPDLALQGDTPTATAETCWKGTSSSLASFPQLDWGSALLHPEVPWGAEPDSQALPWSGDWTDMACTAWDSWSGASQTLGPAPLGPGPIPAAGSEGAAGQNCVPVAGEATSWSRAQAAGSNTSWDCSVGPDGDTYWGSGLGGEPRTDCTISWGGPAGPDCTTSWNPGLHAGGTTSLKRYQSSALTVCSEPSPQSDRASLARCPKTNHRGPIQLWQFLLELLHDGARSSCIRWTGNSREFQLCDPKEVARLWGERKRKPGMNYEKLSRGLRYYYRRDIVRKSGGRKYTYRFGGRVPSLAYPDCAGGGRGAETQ
The following applies: protein: recombinant; tags: N-terminal GST; dsDNA, one strand shown. In a few lines: as §1

A further experiment deals with T5, ELF3 (Homo sapiens, UniProt P78545 1-371).
T5 sequence: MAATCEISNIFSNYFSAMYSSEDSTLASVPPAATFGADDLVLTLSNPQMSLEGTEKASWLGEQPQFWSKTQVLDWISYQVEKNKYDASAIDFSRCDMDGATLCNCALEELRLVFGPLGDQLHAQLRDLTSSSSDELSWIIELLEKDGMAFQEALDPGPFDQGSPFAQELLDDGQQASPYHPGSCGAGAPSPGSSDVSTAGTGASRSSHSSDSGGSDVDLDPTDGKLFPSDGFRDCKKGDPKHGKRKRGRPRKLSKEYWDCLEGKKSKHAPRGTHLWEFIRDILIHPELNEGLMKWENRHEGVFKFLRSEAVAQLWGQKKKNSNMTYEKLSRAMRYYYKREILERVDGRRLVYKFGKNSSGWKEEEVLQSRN
The following applies: protein: recombinant; tags: N-terminal GST; dsDNA, one strand shown. A digest of the protocol:
as §1

The next experiment deals with CRX (Homo sapiens, UniProt O43186 1-299). As to conditions: protein: recombinant; tags: N-terminal GST; dsDNA, one strand shown. In a few lines: as §1
The next experiment deals with ETV1 (Homo sapiens, UniProt P50549 1-477). As to conditions: protein: recombinant; tags: N-terminal GST; dsDNA, one strand shown. In a few lines: as §1
The next experiment deals with T6, ERF (Homo sapiens, UniProt P50548 1-548).
T6 sequence: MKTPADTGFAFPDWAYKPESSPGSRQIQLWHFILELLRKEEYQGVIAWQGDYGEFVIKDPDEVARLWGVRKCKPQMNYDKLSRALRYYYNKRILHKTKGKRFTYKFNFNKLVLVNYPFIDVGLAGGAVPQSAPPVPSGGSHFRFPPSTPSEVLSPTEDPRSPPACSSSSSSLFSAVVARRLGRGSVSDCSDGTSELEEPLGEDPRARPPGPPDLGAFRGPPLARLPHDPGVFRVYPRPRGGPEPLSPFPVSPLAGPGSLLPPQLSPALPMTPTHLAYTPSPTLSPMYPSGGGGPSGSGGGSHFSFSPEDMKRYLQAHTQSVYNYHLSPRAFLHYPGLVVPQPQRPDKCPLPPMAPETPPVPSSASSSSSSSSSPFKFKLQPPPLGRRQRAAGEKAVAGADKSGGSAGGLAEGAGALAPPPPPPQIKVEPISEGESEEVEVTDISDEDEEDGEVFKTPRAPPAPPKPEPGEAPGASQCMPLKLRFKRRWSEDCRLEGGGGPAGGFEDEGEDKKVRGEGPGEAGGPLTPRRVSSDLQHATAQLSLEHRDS
As to conditions: protein: recombinant; tags: N-terminal GST; dsDNA, one strand shown. A digest of the protocol:
as §1

The target in another experiment is T7, ETV3L (Homo sapiens, UniProt Q6ZN32 1-361).
T7 sequence: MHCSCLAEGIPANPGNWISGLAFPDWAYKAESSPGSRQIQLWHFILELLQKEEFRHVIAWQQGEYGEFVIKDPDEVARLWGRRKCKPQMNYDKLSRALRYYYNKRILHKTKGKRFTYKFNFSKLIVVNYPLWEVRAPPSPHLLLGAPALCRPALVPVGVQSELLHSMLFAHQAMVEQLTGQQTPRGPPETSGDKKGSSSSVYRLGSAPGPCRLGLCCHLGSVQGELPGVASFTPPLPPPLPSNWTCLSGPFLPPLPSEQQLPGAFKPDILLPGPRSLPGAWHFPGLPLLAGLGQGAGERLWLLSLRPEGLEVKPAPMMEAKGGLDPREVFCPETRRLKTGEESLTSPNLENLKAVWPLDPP
The following applies: protein: recombinant; tags: N-terminal GST; dsDNA, one strand shown. A digest of the protocol: as §1

In the next experiment the target is T8, ETS2 (Homo sapiens, UniProt P15036 1-469).
T8 sequence: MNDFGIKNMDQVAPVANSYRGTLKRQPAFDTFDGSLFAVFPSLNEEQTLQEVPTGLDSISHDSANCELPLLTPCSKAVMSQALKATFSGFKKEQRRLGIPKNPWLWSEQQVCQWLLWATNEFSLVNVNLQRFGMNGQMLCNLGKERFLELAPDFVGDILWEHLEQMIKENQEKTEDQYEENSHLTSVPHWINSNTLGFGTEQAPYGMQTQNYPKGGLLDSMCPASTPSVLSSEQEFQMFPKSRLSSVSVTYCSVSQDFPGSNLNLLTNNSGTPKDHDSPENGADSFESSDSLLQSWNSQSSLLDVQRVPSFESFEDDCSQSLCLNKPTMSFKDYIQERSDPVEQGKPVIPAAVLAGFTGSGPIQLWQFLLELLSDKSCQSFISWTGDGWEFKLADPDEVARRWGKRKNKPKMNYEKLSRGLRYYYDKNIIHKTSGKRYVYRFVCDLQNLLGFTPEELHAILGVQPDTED
The following applies: protein: recombinant; tags: N-terminal GST; dsDNA, one strand shown. A digest of the protocol:
as §1

The target of a further experiment is T9, SPDEF (Homo sapiens, UniProt O95238 1-335).
T9 sequence: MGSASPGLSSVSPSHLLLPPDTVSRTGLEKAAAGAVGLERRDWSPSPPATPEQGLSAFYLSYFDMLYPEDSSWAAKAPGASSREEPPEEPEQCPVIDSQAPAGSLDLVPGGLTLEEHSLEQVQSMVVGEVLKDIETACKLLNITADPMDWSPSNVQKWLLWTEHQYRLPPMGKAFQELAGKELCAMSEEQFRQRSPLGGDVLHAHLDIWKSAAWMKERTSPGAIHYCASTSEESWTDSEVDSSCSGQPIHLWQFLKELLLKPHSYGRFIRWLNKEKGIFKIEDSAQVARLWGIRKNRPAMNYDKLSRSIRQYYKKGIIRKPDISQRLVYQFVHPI
As to conditions: protein: recombinant; tags: N-terminal GST; dsDNA, one strand shown. A digest of the protocol:
as §1

The next experiment deals with T10, ETV7 (Homo sapiens, UniProt Q9Y603 1-341).
T10 sequence: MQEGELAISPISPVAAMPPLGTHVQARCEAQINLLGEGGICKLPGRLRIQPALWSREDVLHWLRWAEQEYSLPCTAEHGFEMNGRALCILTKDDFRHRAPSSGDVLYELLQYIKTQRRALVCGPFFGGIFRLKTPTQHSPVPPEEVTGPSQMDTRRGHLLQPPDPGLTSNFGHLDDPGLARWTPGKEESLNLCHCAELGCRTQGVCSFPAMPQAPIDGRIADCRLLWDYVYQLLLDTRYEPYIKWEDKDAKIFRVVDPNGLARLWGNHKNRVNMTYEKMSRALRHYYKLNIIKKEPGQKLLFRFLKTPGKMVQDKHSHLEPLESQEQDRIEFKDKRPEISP
The following applies: protein: recombinant; tags: N-terminal GST; dsDNA, one strand shown. A digest of the protocol:
as §1

The next experiment addresses T11, ELF5 (Homo sapiens, UniProt Q9UKW6-2 1-255).
T11 sequence: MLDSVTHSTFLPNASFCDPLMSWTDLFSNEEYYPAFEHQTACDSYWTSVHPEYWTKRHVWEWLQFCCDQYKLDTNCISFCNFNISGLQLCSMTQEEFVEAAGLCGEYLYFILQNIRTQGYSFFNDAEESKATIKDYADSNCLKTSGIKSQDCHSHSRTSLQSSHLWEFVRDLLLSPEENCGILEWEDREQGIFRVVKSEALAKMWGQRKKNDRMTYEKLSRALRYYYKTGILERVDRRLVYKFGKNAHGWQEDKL
The following applies: protein: recombinant; tags: N-terminal GST; dsDNA, one strand shown. In a few lines:
as §1

The next experiment has as its target T12, ETV3 (Homo sapiens, UniProt P41162-2 1-143).
T12 sequence: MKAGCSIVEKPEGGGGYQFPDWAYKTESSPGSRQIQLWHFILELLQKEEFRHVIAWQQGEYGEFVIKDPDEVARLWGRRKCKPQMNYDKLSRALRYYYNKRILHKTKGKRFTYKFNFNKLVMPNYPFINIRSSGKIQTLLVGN
The following applies: protein: recombinant; tags: N-terminal GST; dsDNA, one strand shown. A digest of the protocol:
as §1

A further experiment has as its target ETV6 (Homo sapiens, UniProt P41212 1-452). As to conditions: protein: recombinant; tags: N-terminal GST; dsDNA, one strand shown. A digest of the protocol:
as §1

HSF1, sequence (Q00613 whole entry): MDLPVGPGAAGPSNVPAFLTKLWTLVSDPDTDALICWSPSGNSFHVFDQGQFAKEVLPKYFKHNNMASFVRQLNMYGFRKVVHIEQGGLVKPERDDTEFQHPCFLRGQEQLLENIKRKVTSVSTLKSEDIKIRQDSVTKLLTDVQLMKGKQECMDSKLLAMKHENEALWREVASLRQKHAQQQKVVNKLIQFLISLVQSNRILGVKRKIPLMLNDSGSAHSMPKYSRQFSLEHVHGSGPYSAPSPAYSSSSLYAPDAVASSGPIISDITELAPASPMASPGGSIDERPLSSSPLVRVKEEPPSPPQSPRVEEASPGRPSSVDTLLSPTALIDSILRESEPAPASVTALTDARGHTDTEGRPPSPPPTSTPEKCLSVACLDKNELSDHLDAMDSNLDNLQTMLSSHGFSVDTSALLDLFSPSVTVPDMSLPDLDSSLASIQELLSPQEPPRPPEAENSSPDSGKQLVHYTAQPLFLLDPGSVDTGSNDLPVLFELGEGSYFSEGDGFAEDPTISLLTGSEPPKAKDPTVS
ETV6, sequence (P41212 whole entry): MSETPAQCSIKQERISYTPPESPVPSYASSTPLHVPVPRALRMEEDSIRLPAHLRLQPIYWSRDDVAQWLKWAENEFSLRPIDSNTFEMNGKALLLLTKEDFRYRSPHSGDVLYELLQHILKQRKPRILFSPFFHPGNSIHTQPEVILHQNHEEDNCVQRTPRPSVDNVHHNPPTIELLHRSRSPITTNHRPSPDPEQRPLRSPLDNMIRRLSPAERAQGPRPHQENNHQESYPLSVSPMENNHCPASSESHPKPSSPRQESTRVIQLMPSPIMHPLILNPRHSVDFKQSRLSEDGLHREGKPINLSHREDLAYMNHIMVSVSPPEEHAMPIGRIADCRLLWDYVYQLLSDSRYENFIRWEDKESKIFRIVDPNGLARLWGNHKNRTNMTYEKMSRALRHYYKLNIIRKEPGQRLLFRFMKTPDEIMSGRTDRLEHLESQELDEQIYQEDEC
ELF4, sequence (Q99607 whole entry): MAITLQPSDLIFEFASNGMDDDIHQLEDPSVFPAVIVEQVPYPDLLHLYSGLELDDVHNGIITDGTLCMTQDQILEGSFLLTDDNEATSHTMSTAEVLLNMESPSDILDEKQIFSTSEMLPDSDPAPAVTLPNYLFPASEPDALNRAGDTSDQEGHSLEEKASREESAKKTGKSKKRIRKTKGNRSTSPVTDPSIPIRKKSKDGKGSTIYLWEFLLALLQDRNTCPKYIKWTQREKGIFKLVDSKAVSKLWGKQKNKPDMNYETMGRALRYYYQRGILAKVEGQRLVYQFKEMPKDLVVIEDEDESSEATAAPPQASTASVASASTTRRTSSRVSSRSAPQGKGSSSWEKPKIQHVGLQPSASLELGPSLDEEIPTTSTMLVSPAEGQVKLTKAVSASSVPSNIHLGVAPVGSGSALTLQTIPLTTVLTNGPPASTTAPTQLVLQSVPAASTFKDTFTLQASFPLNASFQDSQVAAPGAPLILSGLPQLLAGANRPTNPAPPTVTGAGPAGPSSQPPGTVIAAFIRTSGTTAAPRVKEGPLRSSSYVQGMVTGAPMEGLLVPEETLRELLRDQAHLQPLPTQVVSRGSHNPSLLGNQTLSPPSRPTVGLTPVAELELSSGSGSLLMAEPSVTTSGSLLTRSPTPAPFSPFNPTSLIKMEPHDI
ETV5, sequence (P41161 whole entry): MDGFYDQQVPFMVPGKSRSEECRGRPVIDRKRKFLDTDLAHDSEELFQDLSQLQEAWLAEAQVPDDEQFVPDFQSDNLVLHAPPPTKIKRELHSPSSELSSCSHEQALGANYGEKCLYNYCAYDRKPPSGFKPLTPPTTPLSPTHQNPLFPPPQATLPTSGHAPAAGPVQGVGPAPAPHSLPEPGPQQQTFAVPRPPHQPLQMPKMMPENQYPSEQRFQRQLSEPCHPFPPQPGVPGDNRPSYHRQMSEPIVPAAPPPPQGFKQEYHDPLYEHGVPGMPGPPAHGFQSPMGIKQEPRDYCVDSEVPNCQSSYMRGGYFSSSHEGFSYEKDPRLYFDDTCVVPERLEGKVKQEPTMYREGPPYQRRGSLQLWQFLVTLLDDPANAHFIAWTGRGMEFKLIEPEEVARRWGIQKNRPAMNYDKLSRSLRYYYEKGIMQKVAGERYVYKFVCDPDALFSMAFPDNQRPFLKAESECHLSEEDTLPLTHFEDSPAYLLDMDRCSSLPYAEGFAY
CRX, sequence (O43186 whole entry): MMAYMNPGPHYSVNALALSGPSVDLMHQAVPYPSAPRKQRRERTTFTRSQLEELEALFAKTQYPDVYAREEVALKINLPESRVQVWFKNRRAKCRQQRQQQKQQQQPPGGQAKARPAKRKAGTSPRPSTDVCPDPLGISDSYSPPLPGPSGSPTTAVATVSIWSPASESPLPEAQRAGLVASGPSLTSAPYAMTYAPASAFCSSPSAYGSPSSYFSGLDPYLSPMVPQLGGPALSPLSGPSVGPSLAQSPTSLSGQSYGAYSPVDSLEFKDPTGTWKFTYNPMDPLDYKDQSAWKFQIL
ETV1, sequence (P50549 whole entry): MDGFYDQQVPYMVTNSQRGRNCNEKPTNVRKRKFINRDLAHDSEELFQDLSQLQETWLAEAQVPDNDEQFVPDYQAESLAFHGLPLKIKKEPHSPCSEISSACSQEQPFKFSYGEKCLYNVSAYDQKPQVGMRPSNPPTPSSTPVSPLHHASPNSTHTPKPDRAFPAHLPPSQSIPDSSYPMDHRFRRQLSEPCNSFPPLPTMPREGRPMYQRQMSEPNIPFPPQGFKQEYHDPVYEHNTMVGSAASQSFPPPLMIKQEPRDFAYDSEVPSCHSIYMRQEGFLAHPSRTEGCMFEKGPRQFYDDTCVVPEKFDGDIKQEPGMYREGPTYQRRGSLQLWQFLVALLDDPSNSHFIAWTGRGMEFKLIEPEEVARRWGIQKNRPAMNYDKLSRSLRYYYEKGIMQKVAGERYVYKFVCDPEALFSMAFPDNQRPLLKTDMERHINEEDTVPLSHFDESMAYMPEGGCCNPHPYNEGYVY

CTGTTC: the binding signal with FEV is 1.33 fold enrichment (6-mer frequency, TF over GST control); with ETV5, 1.39 fold enrichment (6-mer frequency, TF over GST control); in the experiment with HSF1, 1.38 fold enrichment (6-mer frequency, TF over GST control); with SPIC, 1.44 fold enrichment (6-mer frequency, TF over GST control); in the experiment with ELF4 it was 1.42 fold enrichment (6-mer frequency, TF over GST control); with ELK4 it was 1.19 fold enrichment (6-mer frequency, TF over GST control). For the same sequence, the binding signal with ETV2 was 1.38 fold enrichment (6-mer frequency, TF over GST control); in the experiment with ELF3, 1.63 fold enrichment (6-mer frequency, TF over GST control); with CRX, 1.07 fold enrichment (6-mer frequency, TF over GST control); with ETV1, 1.46 fold enrichment (6-mer frequency, TF over GST control); with ERF, 1.52 fold enrichment (6-mer frequency, TF over GST control); in the experiment with ETV3L, 1.31 fold enrichment (6-mer frequency, TF over GST control). Further, the binding signal with ETS2 was 1.44 fold enrichment (6-mer frequency, TF over GST control); with SPDEF, 1.29 fold enrichment (6-mer frequency, TF over GST control); with ETV7 it was 1.42 fold enrichment (6-mer frequency, TF over GST control); with ELF5, 1.52 fold enrichment (6-mer frequency, TF over GST control); in the experiment with ETV3 it was 1.51 fold enrichment (6-mer frequency, TF over GST control); with ETV6, 1.44 fold enrichment (6-mer frequency, TF over GST control).
